Test in all cases: protein-binding microarray (PBM); PBM: ~300 nM protein, 6 mM HEPES pH 7.8, 80 mM KCl, 0.5 mM EDTA, 0.5 mM EGTA, 6% glycerol, 35 ng/ul poly-dIdC, 1% milk, 1 h, room temperature; Ap Aiptasia and Nv Nematostella (sea anemones) / Co Capsaspora / Aq Amphimedon (sponge) / Dm Drosophila / Hu human; RHD is the Rel homology domain; high values mean tight binding
What all share (details): dsDNA, one strand shown

One experiment addresses T1, GST-Ap-NF-kB RHD (Exaiptasia pallida (Aiptasia), UniProt A0A913YAJ5 2-422).
T1 sequence: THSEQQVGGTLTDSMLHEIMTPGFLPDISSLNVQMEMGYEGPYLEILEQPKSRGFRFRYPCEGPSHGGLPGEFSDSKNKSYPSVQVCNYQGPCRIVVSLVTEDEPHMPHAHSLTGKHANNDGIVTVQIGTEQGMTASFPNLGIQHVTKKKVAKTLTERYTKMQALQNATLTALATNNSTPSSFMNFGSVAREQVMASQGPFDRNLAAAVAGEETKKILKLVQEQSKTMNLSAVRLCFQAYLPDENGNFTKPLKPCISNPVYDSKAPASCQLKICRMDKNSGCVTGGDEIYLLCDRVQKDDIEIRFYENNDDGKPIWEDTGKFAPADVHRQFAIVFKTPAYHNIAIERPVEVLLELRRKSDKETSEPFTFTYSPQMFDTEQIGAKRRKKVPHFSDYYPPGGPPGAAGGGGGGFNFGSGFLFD

The target in experiment [1] is T2, GST-Nv-NF-kB (Cys allele) (Nematostella vectensis, UniProt E5G601 2-411).
T2 sequence: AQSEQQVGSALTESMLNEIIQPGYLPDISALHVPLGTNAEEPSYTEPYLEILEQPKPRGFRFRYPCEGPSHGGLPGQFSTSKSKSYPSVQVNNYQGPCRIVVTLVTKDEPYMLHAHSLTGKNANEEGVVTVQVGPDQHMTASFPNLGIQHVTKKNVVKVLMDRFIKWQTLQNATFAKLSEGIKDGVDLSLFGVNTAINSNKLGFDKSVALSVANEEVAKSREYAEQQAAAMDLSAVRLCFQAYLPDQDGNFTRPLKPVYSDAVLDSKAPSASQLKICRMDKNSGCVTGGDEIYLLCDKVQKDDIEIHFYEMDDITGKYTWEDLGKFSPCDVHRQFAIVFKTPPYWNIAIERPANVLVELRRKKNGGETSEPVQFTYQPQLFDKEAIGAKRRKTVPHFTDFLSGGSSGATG

For experiment [2], the target named is T3, GST-Nv-NF-kB (Ser allele) (Nematostella vectensis, UniProt A7UNT2 2-411).
T3 sequence: T2 sequence with Q21R, C66S, S207N, E215Q, V217A, E225K, A268E, D399E

The next experiment has as its target T4, GST-Co-NF-kB (Capsaspora owczarzaki, UniProt F1ARL5 200-546).
T4 sequence: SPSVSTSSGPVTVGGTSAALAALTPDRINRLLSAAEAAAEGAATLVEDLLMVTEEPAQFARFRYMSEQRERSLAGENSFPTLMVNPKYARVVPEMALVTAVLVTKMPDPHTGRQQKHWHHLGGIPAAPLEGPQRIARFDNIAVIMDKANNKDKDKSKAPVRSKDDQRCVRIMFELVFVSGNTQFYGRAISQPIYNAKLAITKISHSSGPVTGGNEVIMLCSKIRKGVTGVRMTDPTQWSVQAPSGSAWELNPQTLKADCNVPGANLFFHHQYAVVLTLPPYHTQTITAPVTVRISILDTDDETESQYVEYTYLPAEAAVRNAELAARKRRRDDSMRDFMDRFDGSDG

In the next experiment the target is T5, GST-Dm-Relish (Drosophila melanogaster, UniProt Q94527 99-473).
T5 sequence: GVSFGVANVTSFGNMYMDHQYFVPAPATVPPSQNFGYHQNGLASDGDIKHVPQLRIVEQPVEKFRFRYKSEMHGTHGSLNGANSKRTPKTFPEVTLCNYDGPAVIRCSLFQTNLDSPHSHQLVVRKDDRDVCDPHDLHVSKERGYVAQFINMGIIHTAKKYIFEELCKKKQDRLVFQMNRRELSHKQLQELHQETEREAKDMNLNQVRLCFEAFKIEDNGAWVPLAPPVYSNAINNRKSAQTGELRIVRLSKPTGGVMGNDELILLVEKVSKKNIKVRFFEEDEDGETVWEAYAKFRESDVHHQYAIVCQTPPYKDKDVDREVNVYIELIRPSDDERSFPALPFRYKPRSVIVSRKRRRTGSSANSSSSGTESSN

A further experiment concerns the target T6, GST-Aq-NF-kB (Amphimedon queenslandica, UniProt A9Y5G7 2-389).
T6 sequence: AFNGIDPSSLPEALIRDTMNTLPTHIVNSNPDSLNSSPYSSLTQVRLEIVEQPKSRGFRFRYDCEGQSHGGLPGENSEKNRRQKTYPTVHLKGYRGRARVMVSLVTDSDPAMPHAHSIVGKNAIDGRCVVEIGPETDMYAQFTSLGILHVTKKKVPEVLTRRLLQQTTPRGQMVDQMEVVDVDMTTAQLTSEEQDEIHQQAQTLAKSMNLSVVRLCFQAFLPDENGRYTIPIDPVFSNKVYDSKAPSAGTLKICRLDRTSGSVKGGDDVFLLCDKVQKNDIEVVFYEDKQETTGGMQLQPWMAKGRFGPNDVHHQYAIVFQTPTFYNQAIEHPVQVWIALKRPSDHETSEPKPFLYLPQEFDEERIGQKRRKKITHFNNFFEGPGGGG

The target of the next experiment is GST-Hu-p50 (Homo sapiens, UniProt P19838 7-356).

Substitutions are numbered along the chain they refer to.

GST-Hu-p50, sequence (P19838 7-356): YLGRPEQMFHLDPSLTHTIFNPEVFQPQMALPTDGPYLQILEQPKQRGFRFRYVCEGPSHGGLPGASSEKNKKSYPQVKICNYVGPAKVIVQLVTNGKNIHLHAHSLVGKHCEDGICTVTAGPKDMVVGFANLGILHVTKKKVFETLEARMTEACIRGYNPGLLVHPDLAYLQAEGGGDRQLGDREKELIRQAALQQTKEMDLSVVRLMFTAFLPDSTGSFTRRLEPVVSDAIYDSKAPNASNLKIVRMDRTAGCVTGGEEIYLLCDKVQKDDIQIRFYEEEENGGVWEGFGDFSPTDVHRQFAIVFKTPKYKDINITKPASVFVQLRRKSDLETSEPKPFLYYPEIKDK

“CCGATTAACATCAGGACTTCCCCTGATGTTAATCGGGTCTTGATTCGCTTGACGCTGCTG”: the binding signal is 10.1 z-score with GST-Ap-NF-kB RHD; 10.5 z-score in experiment [1]; 9.94 z-score in experiment [2]; 4.57 z-score with GST-Co-NF-kB; 9.98 z-score with GST-Dm-Relish; 10.4 z-score with GST-Aq-NF-kB. The same sequence displayed a binding signal in the experiment with GST-Hu-p50 of 6.36 z-score.
With “CCGATTAACATCAGGGGGTAACATGATGTTAATCGGGTCTTGATTCGCTTGACGCTGCTG”, the binding signal with GST-Ap-NF-kB RHD came to 4.79 z-score; in experiment [1], 3.69 z-score; in experiment [2] it was 4.43 z-score; in the experiment with GST-Co-NF-kB, 7.22 z-score; with GST-Dm-Relish, 2.49 z-score; with GST-Aq-NF-kB it was 3.72 z-score. In the experiment with GST-Hu-p50, this sequence showed a binding signal of 4.06 z-score.
Turning to “CCGATTAACATCAAGGGACCCCCTGATGTTAATCGGGTCTTGATTCGCTTGACGCTGCTG”, the binding signal with GST-Ap-NF-kB RHD was determined as 5.77 z-score; in experiment [1] it was 3.16 z-score; in experiment [2], 3.36 z-score; with GST-Co-NF-kB, 2.03 z-score; with GST-Dm-Relish, 7.64 z-score; with GST-Aq-NF-kB it was 4.72 z-score. Moreover, the binding signal with GST-Hu-p50 is 3.57 z-score.
On to “CCGATTAACATCAAATTCCCAGGTGATGTTAATCGGGTCTTGATTCGCTTGACGCTGCTG”, for which the binding signal was found to be 2.43 z-score with GST-Ap-NF-kB RHD; 3.11 z-score in experiment [1]; 3.64 z-score in experiment [2]; 3.53 z-score with GST-Co-NF-kB; 3.69 z-score in the experiment with GST-Dm-Relish; 2.4 z-score with GST-Aq-NF-kB. The binding signal in the experiment with GST-Hu-p50 came to 4.02 z-score.
In the case of “CCGATTAACATCAAACATCCCCTTGATGTTAATCGGGTCTTGATTCGCTTGACGCTGCTG”, the binding signal with GST-Ap-NF-kB RHD came to 6.4 z-score; in experiment [1] it was 7.13 z-score; in experiment [2], 7.29 z-score; with GST-Co-NF-kB, 2.37 z-score; with GST-Dm-Relish it was 6.75 z-score; with GST-Aq-NF-kB, 6.17 z-score. Besides, the binding signal in the experiment with GST-Hu-p50 is 5.4 z-score.
Take “CCGATTAACATCAGGGAAGTACCTGATGTTAATCGGGTCTTGATTCGCTTGACGCTGCTG”: the binding signal in the experiment with GST-Ap-NF-kB RHD turned out to be 6.67 z-score; in experiment [1], 7.36 z-score; in experiment [2] it was 8.68 z-score; in the experiment with GST-Co-NF-kB, 1.93 z-score; with GST-Dm-Relish, 9.88 z-score; with GST-Aq-NF-kB, 7.45 z-score. In addition, the binding signal with GST-Hu-p50 was found to be 5.92 z-score.
Turning to “CCGATTAACATCAAATATCCCCTTGATGTTAATCGGGTCTTGATTCGCTTGACGCTGCTG”, the binding signal with GST-Ap-NF-kB RHD came out at 8.05 z-score; in experiment [1] it was 8.3 z-score; in experiment [2], 9.01 z-score; with GST-Co-NF-kB it was 3.88 z-score; with GST-Dm-Relish, 6.97 z-score; in the experiment with GST-Aq-NF-kB, 6.2 z-score. In the experiment with GST-Hu-p50, this sequence had a binding signal of 6.19 z-score.
In the case of “CCGATTAACATCAGGGTAAGTACTGATGTTAATCGGGTCTTGATTCGCTTGACGCTGCTG”, the binding signal with GST-Ap-NF-kB RHD amounted to 2.48 z-score; in experiment [1], 3.05 z-score; in experiment [2] it was 2.93 z-score; in the experiment with GST-Co-NF-kB it was 1.85 z-score; in the experiment with GST-Dm-Relish it was 7.08 z-score; with GST-Aq-NF-kB, 5.82 z-score. Also, the binding signal with GST-Hu-p50 turned out to be 2.3 z-score.
Consider “CCGATTAACATCAAATGTCCCCCTGATGTTAATCGGGTCTTGATTCGCTTGACGCTGCTG”, for which the binding signal is 6.37 z-score in the experiment with GST-Ap-NF-kB RHD; 5.25 z-score in experiment [1]; 5.66 z-score in experiment [2]; 7.6 z-score in the experiment with GST-Co-NF-kB; 5.11 z-score with GST-Dm-Relish; 5.64 z-score with GST-Aq-NF-kB. Also, the binding signal in the experiment with GST-Hu-p50 turned out to be 4.71 z-score.
Turning to “CCGATTAACATCAGAAAAACCCCTGATGTTAATCGGGTCTTGATTCGCTTGACGCTGCTG”, the binding signal in the experiment with GST-Ap-NF-kB RHD is 7.98 z-score; in experiment [1], 8.56 z-score; in experiment [2], 7.56 z-score; with GST-Co-NF-kB, 2.03 z-score; in the experiment with GST-Dm-Relish, 9.4 z-score; with GST-Aq-NF-kB, 7.67 z-score. The binding signal with GST-Hu-p50 was 7.6 z-score.
As for “CCGATTAACATCAGGGGATGTACTGATGTTAATCGGGTCTTGATTCGCTTGACGCTGCTG”, the binding signal stood at 4.43 z-score in the experiment with GST-Ap-NF-kB RHD; 4.79 z-score in experiment [1]; 5.58 z-score in experiment [2]; 3.02 z-score in the experiment with GST-Co-NF-kB; 9.92 z-score with GST-Dm-Relish; 5.33 z-score in the experiment with GST-Aq-NF-kB. In addition, the binding signal in the experiment with GST-Hu-p50 worked out at 4.4 z-score.
Take “CCGATTAACATCAAAATACCCCGTGATGTTAATCGGGTCTTGATTCGCTTGACGCTGCTG”: the binding signal in the experiment with GST-Ap-NF-kB RHD is 6.29 z-score; in experiment [1], 5.39 z-score; in experiment [2], 5.69 z-score; with GST-Co-NF-kB it was 5.77 z-score; with GST-Dm-Relish, 5.44 z-score; in the experiment with GST-Aq-NF-kB, 5.69 z-score. In addition, the binding signal with GST-Hu-p50 amounted to 5.49 z-score.

The values are drawn from article PMC5700166.
